Measurements as given in PubChem BioAssay AID624093 (National Center for Advancing Translational Sciences (NCATS), 2012).
Inconclusive results are not listed. A number with no mark means an inactive call. Activity calls are given as the source filed them. Calls come from the whole dose curve; as a rule, active = well fitted inhibition curve with a large enough effect; inconclusive = small, poorly fitted or top-dose-only effect; inactive = flat fitted curve, though single readings scatter.

What follows are compounds tested against Dual specificity tyrosine-phosphorylation-regulated kinase 1A (Homo sapiens) (UniProt Q13627) (assay: Confirmation Assay for Inhibitors of Dyrk1a (Kinase-Glo Assay): KU probe). Details: Kinase-Glo ATP luminescence; series mostly up to 76.9 µM; activity, negative = inhibition: at the top concentration.
In short: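 Recombinant human Dyrk1A (5 nM) was incubated with 8 uM DYRKtide and 2 uM ATP in Tris-HCl pH 7.5 with MgCl2, EGTA, cysteine and Triton X-100 for 2 h at room temperature; residual ATP was measured by Kinase-Glo luminescence.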
`Clc1cc(Cl)cc(CNc2ncncc2-c2ccc3c(c2)OCO3)c1` was tested, and the Potency was 2.6 µM (active). In the case of `COc1ccc(-c2ccnc(NCc3ccc(Cl)c(Cl)c3)n2)cc1`, the Potency is reported as 0.733 µM (active). `Clc1cc(Cl)cc(CNc2ccnc(-c3ccc4c(c3)OCO4)n2)c1` was tested, and the “activity, negative = inhibition” value was -17.3%. `Brc1ccc(CNc2nccc(-c3ccc4c(c3)OCO4)n2)cc1Br` was tested, and the Potency was 0.823 µM (active). In the case of `COc1ccc(CNc2ccnc(-c3c(C)noc3C)n2)cc1`, the “activity, negative = inhibition” value is reported as -1.66%. With `O=C(O)c1ccc(-c2ccc3ncnc(N4CCOCC4)c3c2)o1` the Potency was 26 µM (active). `c1coc(-c2ccnc(-c3ccc4c(c3)OCO4)n2)c1` was tested, and the Potency was 20.7 µM (active).
